High-throughput results as filed in PubChem BioAssay.
The list is not random: actives were taken first. Their share in the collection is about 15%.
12-LOX inh: Primary qHTS assay for inhibitors of human arachidonate 12S-lipoxygenase (ALOX12): Round 2; Polyunsaturated fatty acid lipoxygenase ALOX12 (Homo sapiens), P18054; purified 12hLO, xylenol orange hydroperoxide absorbance; 580,000 compounds, 1.1% hits; Potency, µM (doses to about 108 µM), for the others: top-dose activity change, negative = inhibition, most hits filed as inhibitors
Target sequence (P18054 whole entry, looked up): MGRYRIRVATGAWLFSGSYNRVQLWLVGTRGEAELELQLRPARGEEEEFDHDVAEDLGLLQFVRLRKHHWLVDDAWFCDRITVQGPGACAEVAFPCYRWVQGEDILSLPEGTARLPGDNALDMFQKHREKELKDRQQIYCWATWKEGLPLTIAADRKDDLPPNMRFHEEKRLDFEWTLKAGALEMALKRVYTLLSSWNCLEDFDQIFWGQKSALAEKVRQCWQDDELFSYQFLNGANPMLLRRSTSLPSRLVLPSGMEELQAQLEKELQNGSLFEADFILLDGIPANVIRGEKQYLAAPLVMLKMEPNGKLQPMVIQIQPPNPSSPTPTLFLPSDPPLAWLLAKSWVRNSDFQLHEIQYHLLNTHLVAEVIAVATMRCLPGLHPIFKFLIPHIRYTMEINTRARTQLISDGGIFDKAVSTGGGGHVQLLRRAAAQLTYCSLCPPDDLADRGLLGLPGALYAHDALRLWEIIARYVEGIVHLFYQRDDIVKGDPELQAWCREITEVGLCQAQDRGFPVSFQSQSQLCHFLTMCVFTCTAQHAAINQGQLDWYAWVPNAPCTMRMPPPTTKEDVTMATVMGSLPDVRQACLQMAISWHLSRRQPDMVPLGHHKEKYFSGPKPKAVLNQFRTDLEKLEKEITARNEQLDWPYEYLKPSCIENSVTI
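Hydroperoxide product was detected by ferrous iron/xylenol orange as the 573 to 405 nm absorbance ratio. Arachidonic acid at 40 uM (final) was turned over for 30 min at room temperature by 150 nM human 12hLO, pH 7.0 Hepes buffer, after 15 min compound preincubation.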
RORg inh: qHTS for inhibitors of ROR gamma transcriptional activity | Nuclear receptor ROR-gamma (Mus musculus), P51450 | Drosophila S2 Gal4-RORgamma UAS-luciferase reporter, 20 h | Potency, µM (doses to about 53.6 µM), without a hit: top-dose activity change, negative = inhibition, most hits filed as inhibitors | 310,000 compounds, 5.4% hits | AID 2551, 2010; further: nearly all actives have a fitted effect of over 60% in size
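Using a luciferase readout, inhibitors were identified by reduced reporter activity in Drosophila cells coexpressing a copper-inducible Gal4–ROR gamma fusion and UAS-driven Photinus luciferase, incubated 20 hr after 700 uM copper sulfate.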
ELG1 DNA repair: qHTS screen for small molecules that inhibit ELG1-dependent DNA repair in human embryonic kidney (HEK293T) cells expressing luciferase-tagged ELG1; HEK293T ELG1-luciferase reporter, luminescence, 16 h; DNA damage induced by 5-fluorouridine; Potency, µM (series often up to 46.1 µM), inactives show at the highest dose activity change, negative = inhibition, most hits filed as inhibitors; 330,000 compounds, 2.3% hits; further: nearly all actives have a fitted effect of over 55% in size
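Quantitative HTS, concentration-response format. 2,000 cells/well co-treated with 5-fluorouridine and compound, 16 hr in 5% CO2 at 37 °C; ONE-Glo luminescence read after 30 min.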
TDP1 cell CPT: qHTS for Inhibitors of human tyrosyl-DNA phosphodiesterase 1 (TDP1): qHTS in cells in presence of CPT; 420,000 compounds, 12% hits; chicken DT40 Tdp1-/-;hTDP1 cells + 20 nM CPT, ATP luminescence, 48 h; Potency, µM (series often up to 46.2 µM), without a hit: top-dose activity change, negative = growth inhibition, usual class: inhibitors; AID 686979, 2013; further: nearly all actives have a fitted effect of over 55% in size
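Cell growth measured by CellTiter-Glo luminescence after a minimum 48 h, 37 C compound exposure with 20 nM CPT in Tdp1-knockout DT40 cells stably expressing hTDP1, seeded 400/well; qHTS titration format.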
VP16 counter: VP16 counterscreen qHTS for inhibitors of ROR gamma transcriptional activity; Drosophila S2 Gal4-VP16 UAS-luciferase, luminescence, 20 h; Potency, µM (top dose mostly 53.6 µM), for the others: at the top dose activity, negative = inhibition, most hits filed as inhibitors; 310,000 compounds, 3.5% hits;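 further: Gal4-VP16 expression switched on by copper sulfate through the metallothionein promoter; nearly all actives have a fitted effect of over 50% in size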
TDP1 cell noCPT: qHTS for Inhibitors of human tyrosyl-DNA phosphodiesterase 1 (TDP1): qHTS in cells in absence of CPT. DT40 Tdp1-/- hTDP1 cells, no CPT, ATP luminescence, 48 h. Potency, µM (top dose mostly 46.2 µM), without a hit: top-dose activity change, negative = growth inhibition, hits mostly inhibitors. 420,000 compounds, 15% hits. AID 686978, 2013; further: nearly all actives have a fitted effect of over 55% in size
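DT40 Tdp1-/-;hTDP1 cells, no CPT (DMSO vehicle only), 400 cells/well; compounds pin-transferred; ≥48 hr, 37 °C; CellTiter-Glo 30 min RT dark, luminescence read.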
* marks the source's active call; other numbers are inactive results; ? = inconclusive; . = no result shown; [ ] = another dose, or the depositor's remark. The call rests on the fitted dose curve; in most records, active means well fitted curve in the direction sought with a large enough effect; inconclusive means small, poorly fitted or top-dose-only effect, or another doubt; inactive means no such curve, though single readings can be large; an effect the other way counts as inactive or inconclusive. On the % scale 0 is the no-effect control and ±100 the full control effect; potency means the concentration at half of the fitted maximal effect.

SMILES | 12-LOX inh | RORg inh | ELG1 DNA repair | TDP1 cell CPT | VP16 counter | TDP1 cell noCPT
CCOc1ccc(CSC2=NCCN2)cc1[N+](=O)[O-] | -3.7% | -28.5% | -7.0% | ? | -7.5% | 16.4µM*
Cc1ccccc1CNc1nc(N(C)C)nc2c1cnn2C | ? | . | . | -21.4% | . | ?
COC(=O)[C@]12CCCCC=C1N(CCc1ccc(OC)c(OC)c1)C(=O)[C@H](CC(=O)N1CCCCC1)C2 | 0.7% | . | . | ? | . | ?
CN(C)CCCN(C(=O)CCOc1ccccc1)c1nc2ccc(F)cc2s1 | ? | 10µM* | -12.8% | 2.91µM* | 7.94µM* | 2.91µM*
COc1cc(OC)nc(Oc2ccccc2C(=O)Oc2ccc(Cl)cc2)n1 | -4.6% | 1.4% | 0.4% | ? | 0.4% | 16.4µM*
COc1ccc(CN(C)C(=O)C23CC4CC(CC(Cl)(C4)C2)C3)c(OC)c1OC | -2.4% | ? | 25.9µM* | 23.1µM* | -8.7% | 20.6µM*
CC(C)c1ccc(CC(=O)N2CCC2(C)C(=O)Nc2cnc3ccccc3c2)cc1 (stereo not drawn) | 4.9% | . | . | 16.4µM* | . | ?
Clc1cc(Cl)cc(OCc2cc(-c3ccco3)on2)c1 | 6.2% | . | . | . | . | .
COc1cc(CCC(=O)N2CCN(c3cccc(C)c3C)CC2)cc(OC)c1OC | ? | 31.7% | 18.3µM* | 11.6µM* | 2.2% | 10.3µM*
COc1cc(NC(=O)c2cccc(Cl)c2)ccc1NC(=O)c1cccs1 | 6.9% | ? | ? | ? | 1.7% | 18.4µM*
COc1ccc(-c2cc(=O)c3ccccc3o2)cc1OC | . | -26.9% | . | ? | 0.2% | 14.6µM*
COc1cccc(CN(C)C(=O)C23CC4CC(C2)CC(c2ccccc2)(C4)C3)c1OC | 11.5% | . | . | . | . | .
Cn1c(=O)n(C)c2cc(N3CCOCC3)c(NS(=O)(=O)c3cccc(C#N)c3)cc21 | ? | . | . | 18.4µM* | . | ?
COc1ccccc1N1C(=O)c2ccc(C(=O)Nc3ccc(F)cc3)cc2C1=O | 9.3% | -40.2% | -3.1% | 1.5% | 15.8µM* | -9.1%
CC(C)CCn1c2ccccc2c2cc(CC(N)=O)ccc21 | 340.3% | 6.2% | 2.2% | ? | -15.2% | 23.1µM*
Cc1c(O)ccc(-c2n[nH]c(C(=O)O)c2-c2nc3ccccc3s2)c1O | 35.5µM* | 12.9% | ? | -3.7% | 4.0% | 3.5%
CC(NC(=O)c1ccco1)c1nc(-c2ccccc2)no1 (stereo not drawn) | -2.4% | -2.5% | -16.5% | -11.2% | 4.8% | -27.4%
CN(CC1CCOCC1)C(=O)Nc1cc(F)cc(F)c1 | -8.4% | . | . | . | . | .
CCSC(=S)Nc1c(C)n(C)n(-c2ccccc2)c1=O | 2.6% | 14.5% | -7.1% | -28.2% | -2.0%[10 µM] | -24.3%
Nc1ncccc1OCc1ccc(Br)cc1 | 0.0% | ? | ? | -27.1% | -4.1% | 18.4µM*
CSc1ccc(CN(C)C(=O)c2cc(S(=O)(=O)NCc3ccccc3)ccc2C)cc1 | ? | . | ? | ? | . | 20.6µM*
CC(C)=CCN1CCN(Cc2ccccn2)CC1 | 15.4% | . | . | . | . | .
CCCSc1nnc(NC(=O)Nc2ccccc2)s1 | 2.7% | 22.8% | ? | ? | 21.3% | 16.4µM*
CN(C)C(=O)c1ccc(NC(=O)c2ccc(C#N)cc2)cc1 | -13.7% | . | . | . | . | .
O=C(Nc1cccc(C(=O)OCc2cc(=O)n3nc(C4CC4)sc3n2)c1)c1cccc(Cl)c1 | -21.2% | . | . | 11.6µM* | . | 16.4µM*
SMILES | 12-LOX inh | RORg inh | ELG1 DNA repair | TDP1 cell CPT | VP16 counter | TDP1 cell noCPT
CCCCn1c(-c2c(Cl)c(C)nn2C)n[nH]c1=S | ? | 2.24µM* | ? | 1.4% | -1.6% | 1.7%
CC(C)(C)c1ccccc1 | -4.2%[176 µM] | . | . | . | . | .
CCCOc1ccccc1C1CC(=O)NC2=C1C(=O)CCC2 (stereo not drawn) | 9.7% | 31.4% | -10.9% | 4.11µM* | 3.4% | 4.11µM*
COc1ccc(S(=O)(=O)N2N=C(c3cccc(NS(C)(=O)=O)c3)CC2c2ccccc2C)cc1 (stereo not drawn) | -7.3% | . | . | . | . | .
O=C(Oc1ccc(C(=S)N2CCOCC2)cc1)c1ccc([N+](=O)[O-])cc1[N+](=O)[O-] | ? | -29.2% | 0.0% | -4.1% | -8.0% | 6.6%
COc1cccc(-c2cc(NC=O)c3ncc(-c4ccc(F)c(Cl)c4)n3c2)c1 | -29.4% | . | . | ? | . | ?
C[C@@]12C(=O)Nc3ccc(Cl)cc3C(=O)N1[C@H]1c3ccccc3OC[C@@H]1[C@@H]2c1ccccc1 | . | . | -1.6% | ? | . | ?
COc1ccc(N(C(=O)c2ccccc2)S(=O)(=O)c2cccs2)cc1 | 10.7% | -28.2% | ? | ? | -14.8%[10 µM] | 20.6µM*
COc1ccc(S(=O)(=O)Oc2ccc3oc(=O)cc(-c4cc5cccc(OC)c5o4)c3c2)cc1 | 12.0% | . | . | . | . | .
O=C(Nc1cnn(C23CC4CC(CC(C4)C2)C3)c1)c1cc(-c2ccccc2)on1 | -15.2% | -7.7% | -13.0% | 23.1µM* | -11.5% | 20.6µM*
COc1ccc(OC)c(Nc2nc(N)nc(CSc3nnc(N)s3)n2)c1 | 0.0% | -28.1% | 0.0% | -11.5% | -17.6%[0.365 µM] | -8.6%
O=C(CCc1conc1-c1ccc(F)cc1)NCc1cccc(Br)c1 | 51.2% | . | . | . | . | .
CCCS(=O)(=O)N1CCN(CC2CC3C=CC2C3)CC1 (stereo not drawn) | ? | 24.0% | -2.3% | -8.2% | -2.2% | 5.8µM*
CCN(C(=O)CSc1nnc(-c2cc(OC)c(OC)c(OC)c2)o1)c1ccccc1 | -26.6% | . | . | 14.6µM* | . | 5.8µM*
CCOc1ccccc1CN1CCCC12Cc1ccccc1CNC2=O (stereo not drawn) | 1.6%[6.33 µM] | . | . | . | . | .
CS(=O)(=O)c1ccccc1-c1nnc(NC(=O)c2ccc(S(=O)(=O)N3CCCC3)cc2)o1 | -12.7% | . | 7.0% | -11.1% | . | -3.1%
CC(C)(C)c1ccc(CC(=O)N2CCC2(C)C(=O)Nc2cccc3ccccc23)cc1 (stereo not drawn) | -28.4% | . | . | ? | . | ?
